The whole screen tested about 350,000 compounds, of which about 700 (0.2%) were called active. Entries that show only a call come without a potency. The call rests on the fitted dose curve; in most records, active means well fitted inhibition curve with a large enough effect; inconclusive means small, poorly fitted or top-dose-only effect; inactive means flat fitted curve, though single readings scatter. Only a selection was taken, and actives are over-represented in it overall.
Potency means the concentration at half of the fitted maximal effect.

The assay deals with RecQ-like DNA helicase BLM (Homo sapiens) (UniProt P54132). The experiment in a line: qHTS Assay for Inhibitors of Bloom's syndrome helicase (BLM). Further: nearly all actives have a fitted effect of over 35% in size. The note with it: recombinant BLM DNA unwinding, fluorescence dequenching; series mostly up to 56.1 µM. The text has this: Survival of cells and the faithful propagation of the genome depend on elaborate mechanisms of detecting and repairing DNA damage. Treatment of advanced cancer relies on radiation therapy or chemotherapy, which kill cancer cells by causing extensive DNA damage. It is often found, that cancer cells develop resistance to therapy through enhanced activity of DNA repair functions; this has led to an increased interest in developing drugs that interfere with DNA repair, which could sensitize cancer cells to conventional therapy.
Chain of RecQ-like DNA helicase BLM (Homo sapiens) (P54132 whole entry, looked up): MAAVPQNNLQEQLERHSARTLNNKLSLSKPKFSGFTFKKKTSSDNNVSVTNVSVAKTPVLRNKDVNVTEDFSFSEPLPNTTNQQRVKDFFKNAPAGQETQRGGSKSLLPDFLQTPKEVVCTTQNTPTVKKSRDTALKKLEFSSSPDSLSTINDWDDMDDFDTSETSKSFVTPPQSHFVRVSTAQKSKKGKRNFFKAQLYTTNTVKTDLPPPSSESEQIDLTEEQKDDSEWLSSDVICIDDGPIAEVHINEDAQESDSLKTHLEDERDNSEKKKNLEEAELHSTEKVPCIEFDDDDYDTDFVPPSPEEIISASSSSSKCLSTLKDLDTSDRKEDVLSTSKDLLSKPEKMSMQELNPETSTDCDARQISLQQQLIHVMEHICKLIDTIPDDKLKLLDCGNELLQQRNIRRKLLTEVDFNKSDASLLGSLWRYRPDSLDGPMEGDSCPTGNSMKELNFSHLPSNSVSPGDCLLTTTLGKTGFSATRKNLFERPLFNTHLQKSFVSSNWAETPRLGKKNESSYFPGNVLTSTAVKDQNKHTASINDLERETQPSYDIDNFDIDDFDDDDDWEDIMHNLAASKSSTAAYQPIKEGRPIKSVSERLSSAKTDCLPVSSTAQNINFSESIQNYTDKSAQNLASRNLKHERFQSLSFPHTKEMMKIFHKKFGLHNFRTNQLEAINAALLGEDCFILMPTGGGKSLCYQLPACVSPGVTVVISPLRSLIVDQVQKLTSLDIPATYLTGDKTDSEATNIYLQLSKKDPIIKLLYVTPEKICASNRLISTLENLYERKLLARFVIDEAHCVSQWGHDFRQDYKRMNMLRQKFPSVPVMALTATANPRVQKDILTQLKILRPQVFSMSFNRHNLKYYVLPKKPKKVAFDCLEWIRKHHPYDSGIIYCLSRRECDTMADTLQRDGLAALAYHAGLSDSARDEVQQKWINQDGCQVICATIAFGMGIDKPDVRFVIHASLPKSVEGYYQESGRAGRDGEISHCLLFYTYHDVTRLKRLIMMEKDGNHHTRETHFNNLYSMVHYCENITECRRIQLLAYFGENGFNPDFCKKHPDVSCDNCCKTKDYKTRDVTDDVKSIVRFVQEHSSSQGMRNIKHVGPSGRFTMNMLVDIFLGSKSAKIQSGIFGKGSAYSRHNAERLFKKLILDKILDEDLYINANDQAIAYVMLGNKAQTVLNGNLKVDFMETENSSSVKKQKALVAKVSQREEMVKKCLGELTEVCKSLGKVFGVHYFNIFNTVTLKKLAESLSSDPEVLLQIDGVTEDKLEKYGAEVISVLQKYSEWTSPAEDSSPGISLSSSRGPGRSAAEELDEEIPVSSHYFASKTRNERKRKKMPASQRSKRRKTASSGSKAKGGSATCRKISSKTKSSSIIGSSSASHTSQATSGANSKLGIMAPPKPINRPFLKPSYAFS
This validation qHTS assay pertains to human BLM, which is important in resolving abnormal DNA structures formed during replication or homologous recombination. Shutting down the expression of BLM leads to chromosomal instability and higher radiation sensitivity in cultured cells.
The validation assay was a fluorescence quenching based kinetic qHTS for BLM Helicase DNA unwinding. The activity was measured as ATP-dependent separation of a 20-bp DNA duplex extended by 30-nt single-stranded tails (forked duplex). The forked DNA substrate was tagged with rhodamine fluorophore (carboxytetramethyl rhodamine, TAMRA) and BHQ-2 (Black Hole Quencher 2) dark quencher. Strand separation results in an increase in the fluorescence of TAMRA (excitation 525 nm, emission 598 nm). This substrate construct operates in a red-shifted region where very few compound library members have been noted to fluoresce (PubChem AIDs 593 and 594). An additional feature of the assay is the inclusion of 2.5 ug/ml poly (dIdC), to reduce interference by compounds such as DNA intercalators, a major source of false inhibitors.
Ian Hickson, University of Oxford
Opher Gileadi, Structural Genomics Consortium, University of Oxford
Screening Center PI: Austin, C.P.
Screening Center: NIH Chemical Genomics Center [NCGC]
Three uL of reaction buffer (25 mM Tris-HCl (pH 8.0), 5 mM NaCl, 2 mM MgCl2, 1mM DTT, 0.01% Tween- 20, and 2.5 ug/ml poly(dI-dC), including enzyme (50 nM BLM), were dispensed into a 1536-well Greiner black assay plate via solenoid-valve based nanoliter dispensers. Compounds (23 nl each in columns 5-48) and control (23 nl each in column 2 as dose-response) were transferred via a Kalypsys pintool equipped with a 1536-pin array. The plates were incubated for 15 min at room temperature, and then 1 ul of substrates (200 nM DNA and 2 mM ATP, final concentrations) was added to start the reaction. The plate was transferred into a ViewLux high-throughput CCD imager where the reaction progress was measured in a discontinuous kinetic mode (two reads spaced 2 hours apart, with intermediate room temperature incubation of the covered assay plate) by using standard red-fluorescence optics (excitation filter 525 nm, emission filter 598 nm). Enzyme-free and vehicle (DMSO) controls were included for signal normalization.
In general terms: Quantitative high-throughput screening tests each substance at several concentrations.
For `O=C(OCC1O[C@@H](OC(=O)c2cc(O)c(O)c(O)c2)[C@@H](OC(=O)c2cc(O)c(O)c(O)c2)[C@@H](OC(=O)c2cc(O)c(O)c(O)c2)[C@@H]1OC(=O)c1cc(O)c(O)c(O)c1)c1cc(O)c(O)c(O)c1` (stereo not given in full), the Potency was 0.501 µM (active).
Turning to `COc1cccc(N2C(=O)NC(=O)/C(=C\c3ccc([N+](=O)[O-])s3)C2=O)c1`, the Potency result is “inactive”.
On to `CCN(CC)c1nc(C)cc(OP(=S)(OC)OC)n1`, for which the Potency result was “inactive”.
The same measure for `C[C@@H]1C[C@H]2CC[C@H](O2)[C@H](C)C(=O)O[C@@H](C)C[C@@H]2CC[C@@H](O2)[C@@H](C)C(=O)O[C@H](C)C[C@H]2CC[C@H](O2)[C@H](C)C(=O)O[C@@H](C)C[C@@H]2CC[C@@H](O2)[C@@H](C)C(=O)O1`: “inactive”; for `COc1ccc(N2C(=O)/C(=C/c3ccco3)C(=O)NC2=S)cc1`: 12.6 µM (active); for `CCCCCCCCCCCCN=C(N)N`: “inactive”.
The same measure for `CC(C)(Cc1c[nH]c2ccc(Cl)cc12)NCCOc1ccccc1OCC1CC1`: “inactive”.
The same measure for `CC(=O)[O][Sn]([c]1ccccc1)([c]1ccccc1)[c]1ccccc1`: “inactive”.
`COC([CH2][Hg])CNC(=O)c1ccccc1OCC(=O)O` (stereo not given): the Potency entry was “inactive”.
The entry for `C[C@H]1C/C=C/[C@@H]2[C@@H]3O[C@]3(C)[C@@H](C)[C@H]3[C@H](Cc4ccccc4)NC(=O)[C@]32OC(=O)O/C=C/[C@](C)(O)C1=O` is “inactive”.
The entry for `CN(C)C[C@H]1CCCC[C@]1(O)c1cccc(O)c1` is “inactive”; for `N#Cc1cc(Br)c(O)c(Br)c1` it is “inactive”.
For the molecule `C[C@]12O[C@H](C[C@@]1(O)C(=O)O)n1c3ccccc3c3c4c(c5c6ccccc6n2c5c31)CNC4=O`, the Potency result was “inactive”.
Turning to `CC[N+](C)(CC)CCC[n+]1c(-c2ccccc2)c2cc(N)ccc2c2ccc(N)cc21`, the Potency is 5.01 µM (active).
The same measure for `O=C1CCc2cccc3c2N1CC3`: “inactive”.

Values taken from PubChem BioAssay AID2528 (National Center for Advancing Translational Sciences (NCATS), 2010).
